# GDH-TPI counter = inhibits GDH-TPI coupling enzymes, artifact for Mtb FBA screen; inhibition, % at 4.8 µM; 360,000 tested, 1.2% active; AID 588335; GDH-TPI coupled enzyme counterscreen, NADH absorbance; in the data active = inhibition above about 30%;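 also: 0% = DMSO wells and 100% = wells lacking the enzyme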
# UGM FP inh = Mtb UDP-galactopyranose mutase inhibition | P9WIQ1 | purified UGM, fluorescence polarization probe displacement | inhibition, % at 10 µM | 320,000 tested, 0.06% active; in the data active = inhibition above about 10%, passing the limit was not always enough
# RecA intein inh = blocks M. tuberculosis RecA intein splicing | P9WHJ3 | cell-free RecA intein splicing, fluorescence | inhibition, % (no concentration beside the values) | 290,000 tested, 0.75% active; in the data active = inhibition above about 30%;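 also: 0% = vehicle wells and 100% = reference inhibitor control wells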
# Mtb bLac sens = beta-lactam sensitization of Mtb H37Rv; 330,000 tested, 0.27% active; M. tuberculosis H37Rv growth with meropenem, percent inhibition; inhibition, % at 25 µM; call rule not given here;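 also: growth measured after seven days incubation then overnight dye step; 0% = bacteria only wells and 100% = bacteria with antibiotic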
# Rv3671c protease = Rv3671c (M. tuberculosis) protease inhibition | 320,000 tested, 0.048% active | inhibition, % at 5.96 µM | P9WHR9; in the data active = inhibition above about 38%;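 also: extracellular domain of Rv3671c used as enzyme; 0% = enzyme with DMSO and 100% = no enzyme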
# FBA Mtb inh = inhibits M. tuberculosis FBA enzyme; purified M. tuberculosis FBA, fluorescence read-out; inhibition, % at 1 µM; 360,000 tested, 2.3% active; AID 588726; in the data active = inhibition above about 27%;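 also: 0% = vehicle and 100% = reference inhibitor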
# Target sequence (P9WQA3 whole entry, looked up): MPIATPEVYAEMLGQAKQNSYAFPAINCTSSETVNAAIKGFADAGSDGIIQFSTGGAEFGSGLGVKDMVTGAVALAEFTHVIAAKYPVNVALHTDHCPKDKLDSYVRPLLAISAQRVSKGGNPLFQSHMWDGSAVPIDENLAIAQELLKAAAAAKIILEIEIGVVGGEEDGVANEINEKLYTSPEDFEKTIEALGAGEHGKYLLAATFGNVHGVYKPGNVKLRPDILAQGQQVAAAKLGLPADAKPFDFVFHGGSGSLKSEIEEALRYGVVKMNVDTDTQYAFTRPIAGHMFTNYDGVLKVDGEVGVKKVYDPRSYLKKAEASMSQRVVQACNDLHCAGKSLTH
# Starred values were filed as active, the others as inactive; u = inconclusive; x = no result given. An excerpt weighted towards active compounds, which were near 4% of everything screened.
SMILES,GDH-TPI counter,UGM FP inh,RecA intein inh,Mtb bLac sens,Rv3671c protease,FBA Mtb inh
Cc1ccc(-c2csc3nc[nH]c(=S)c23)cc1,15,0,2,82,14,1
O=C(NCc1ccccn1)c1ccc(Cl)c(NC2=NC3CS(=O)(=O)CC3S2)c1 (stereo not drawn),-2,-1,0,0,5,-2
CCOc1ccc(C(C(=O)NCC2CCCO2)N(Cc2cccs2)C(=O)c2snc(C(N)=O)c2N)cc1 (stereo not drawn),13,5,x,2,1,-1
Cc1sc2nc(CN3CCCC3)nc(N3CCN(S(=O)(=O)c4cccc(F)c4)CC3)c2c1C,6,-1,x,-1,-4,1
COc1ccc(C(=O)/C=C/Nc2ccc(S(N)(=O)=O)cc2)cc1OC,58*,0,-9,1,7,8
O=[N+]([O-])c1cc([N+](=O)[O-])c(N2CCCCCC2)cc1NCCO,34*,1,10,40,0,-6
CC(=O)c1ccc(Nc2cc(C)nc3nc(C)nn23)cc1,31*,-2,2,7,-3,-1
CCOc1ccc(/C=C(\C#N)C(=O)Nc2ccccn2)cc1,38*,0,0,2,-5,1
COc1ccc(CNC(=O)CCS(=O)(=O)c2ccc3c(c2)NC(=O)CS3)cc1,6,-1,-1,1,-5,1
O=C(N/N=C/c1ccc([N+](=O)[O-])cc1)c1cc(C2CC2)[nH]n1,35*,0,1,1,-3,-1
O=c1oc2ccc(Cl)cc2cc1-c1ccccc1,-3,1,-1,u,1,1
COc1ccc(NC(=O)C2CCCO2)cc1 (stereo not drawn),-5,-3,1,-5,3,-2
CC(C)c1c(C(=O)N/N=C/C=C/c2ccccc2)nnn1-c1nonc1N,39*,-1,-2,2,4,-1
COc1cccc(NC(=O)COC(=O)c2sccc2C)c1,0,2,x,-2,3,0
CNC[C@H](Cc1cccc2ccccc12)NC[C@H](CCSC)NCC1CCC(C(C)(C)C)CC1 (stereo partly drawn),x,3,x,100,0,x
CC(Oc1cc2oc(=O)c3c(c2cc1Cl)CCC3)C(=O)NCCCn1ccnc1 (stereo not drawn),20,2,-1,3,-4,10
CC1CSC(N(C(=O)c2ccc(S(C)(=O)=O)cc2)c2ccc(Cl)cc2)=N1 (stereo not drawn),-2,-2,1,67,11,-2
CC1Cc2nc(SCC(=O)NCc3ccccc3)n(Cc3ccccc3)c(=O)c2S1 (stereo not drawn),34*,0,6,7,-6,2
C#CCOc1c(/C=C\c2nc(O)c([N+](=O)[O-])c(=O)[nH]2)cc(Br)cc1OC,49*,1,-11,1,3,-4
COc1ccc(-c2nc(C#N)c(NCCCN3CCOCC3)o2)cc1,11,0,0,1,-4,149*
CC(C)=C[C@H]1C[C@H](C)[C@H]2CC[C@H](C)c3c(O)c(O[C@H]4OC[C@H](O)[C@@H](O)[C@@H]4O)c(C)c1c32,8,x,x,x,x,0
CN(C)c1ccc(/C=[N+](\[O-])C2N(c3ccccc3)C(=S)SC2(C)C)cc1 (stereo not drawn),33*,2,0,1,-6,-3
COCCNC(=O)/C(C#N)=C/c1ccc(O)c([N+](=O)[O-])c1,14,1,0,-2,-7,-11
CS(=O)(=O)c1ccc2nc(NC(=O)c3cc4ccccc4o3)sc2c1,47*,1,-3,-2,9,5
CC(C)(C(=O)N1CCC1(C)C(=O)NS(=O)(=O)c1cccc(Cl)c1)c1ccccc1 (stereo not drawn),1,x,x,x,x,-2
SMILES,GDH-TPI counter,UGM FP inh,RecA intein inh,Mtb bLac sens,Rv3671c protease,FBA Mtb inh
CCOc1ccc(C2=CS/C(=C(\C#N)c3nnc4n3CCCCC4)N2CC)cc1,32*,0,x,3,-3,-1
O=C(O)CSc1cc(NS(=O)(=O)c2cccc([N+](=O)[O-])c2)c2ccccc2c1O,4,x,95*,x,x,4
CCCCn1nc2cc(C(=O)NCc3ccc(OC(F)(F)F)cc3)ccc2c1OC,5,-1,1,10,-10,29*
C=CCc1cccc2cc(C(=O)NC(C)(C)C)c(=O)oc12,3,0,5,21,2,0
O=C(N/N=C/c1cc([N+](=O)[O-])cc([N+](=O)[O-])c1O)/C(=C\c1cccs1)NC(=O)c1ccccc1,37*,3,6,5,-5,-6
Cc1nc(S/C(=C/c2ccc(-c3cccc(Cl)c3)o2)C(=O)O)n[nH]1,6,5,-2,99,0,-3
Cc1cc(C)n2nc3nc(N4CCCCC4)nc(-c4ccco4)c3c2n1,16,-1,-11,-3,-3,38*
CN(C)c1ccc(C(=O)C(O)c2ccccc2Cl)cc1 (stereo not drawn),46*,x,x,x,x,2
CCOc1ccc(C(=O)Nc2ccc3nc(N4CCN(CC)CC4)cc(C)c3c2)cc1,15,-2,2,42,-4,3
CCOC(=O)C1=C(C)OC(N)=C(C#N)C1c1ccc(C)o1 (stereo not drawn),15,-3,-5,7,-6,-3
CN1CCC(N(CCc2ccccc2)C(=O)CCC(=O)O)CC1,7,-2,-4,1,7,3
CSc1ccc(CN2CCN(C(=O)Cc3ccccc3)CC2)cc1,31*,-2,0,-5,5,2
COc1cc(/C=C2\SC(=O)N(CC(=O)Nc3ccc(C)cc3)C2=O)cc(Cl)c1OCC(=O)O,33*,0,5,7,4,-2
CN1C(=C2C(=O)OC(C)(C)OC2=O)Sc2ccccc21,46*,0,0,2,-2,-3
COc1ccc(/C=N/NC(=O)c2nc(-c3ccccc3)n(-c3ccccc3)n2)cc1,33*,3,5,-5,-8,1
Cc1c(C(=O)Nc2nnc(C3CC3)s2)oc2ccccc12,6,0,x,3,-10,2
CC(C)NC(=O)Cn1cc(C(=O)C(=O)N2CCOCC2)c2ccccc21,9,2,-2,3,3,1
CCOc1cc(/C=N/NC(=O)c2cccnc2)ccc1O,38*,0,-1,-1,9,-10
CCCSc1ccc([C@H]2N[C@@](C)(C(=O)OC)[C@H]3C(=O)N(CC)C(=O)[C@@H]23)cc1,-7,-3,x,2,1,-1
CC(C)CC(=O)OC(C)(C)[C@@H]1Cc2c(ccc3ccc(=O)oc23)O1,7,-4,x,0,3,182*
COc1ccc(S(=O)(=O)N2CCOCC2)cc1NC(=O)CCOc1ccc(C(C)(C)C)cc1,8,x,x,x,x,-1
CC(C)(C)NC(=O)CCN(/N=C/c1ccncc1)C1=NS(=O)(=O)c2ccccc21,16,5,0,-4,-9,0
CCOC(=O)c1oc2c(CN3CCN(C)CC3)c(O)ccc2c(=O)c1-c1ccccc1OC,15,-2,-1,-12,3,-4
O=C(Nc1cccc2c(=O)[nH][nH]c(=O)c12)c1ccc([N+](=O)[O-])cc1,x,x,x,x,x,-1
Cc1cccn2c(=O)c3cc(C(=O)NCCN4CCOCC4)n(C)c3nc12,9,-2,-41,-1,7,121*
Cc1cc(C)c(C#N)c(OCC2CCCO2)n1 (stereo not drawn),x,x,x,x,x,2
O=C(NCCc1ccccc1)c1ccc(NC(=O)C2CCC2)cc1,9,x,x,x,x,2
